# Source: PubChem BioAssay AID2405 (Southern Research Specialized Biocontainment Screening …, 2010)
# A number with no mark means an inactive call. How the calls were made is not given here.
# Assay: RSV cytopathic effect inhibition in HEp-2 – cell-based, probe candidates (AID 2405)
# Conditions: HEp-2 cells, active compounds read high; at 100 µM unless noted
row,Compound,maximum inhibition
1,CC1CC(C)CN(C(=O)CSc2nc3ccccc3c(=O)n2-c2ccc(F)cc2)C1 (stereo not drawn),2.13%
2,CCN(CC)CCCNC(=S)N1CCN(c2nc(-c3ccccc3)cs2)CC1,1.02% [at 0.2 µM]
3,COc1cccc(-n2c(SCC(=O)Nc3ccc4c(c3)CCC4)nc3ccccc3c2=O)c1,8.16%
4,OC1c2c(F)cccc2N=C2CCCCN21 (stereo not drawn),1.55% [at 12.5 µM]
5,CCOC(=O)C1(Cc2ccccc2C(F)(F)F)CCN(C2CCN(C(C)=O)CC2)CC1,1.32% [at 6.25 µM]
6,COc1ccc(-c2csc(NC(=O)c3ccccc3F)n2)cc1,1.37%
7,O=C(Nc1nc(-c2ccccc2)cs1)c1ccccc1Cl,45.7% [at 12.5 µM]
8,CCN(CC)CCCNC(=S)N1CCN(c2nc(-c3ccc(F)cc3)cs2)CC1,0.61% [at 0.2 µM]
9,Cc1cccc2c1-c1sc(C(=O)NCCCN3CCCC(C)C3)cc1CO2 (stereo not drawn),1.01% [at 0.78 µM]
10,OC1c2cc(Br)ccc2N=C2CCCCCN21 (stereo not drawn),1.05%
11,O=C(CSc1nc2ccccc2c(=O)n1-c1ccc(F)cc1F)Nc1ccc2c(c1)CCC2,5.7% [at 25 µM]
12,Nc1ccc2nc3n(c(=O)c2c1)CCC3,1.81% [at 12.5 µM]
13,OC1c2cc(Cl)cc(Cl)c2N=C2CCCN21 (stereo not drawn),4.35%
14,CC1CC(C)CN(CCCNC(=O)c2cc3c(s2)-c2ccccc2OC3)C1 (stereo not drawn),1.49% [at 25 µM]
15,O=C(Nc1nc(-c2ccc(Cl)cc2)cs1)c1cccc(Cl)c1,6.93% [at 25 µM]
16,COc1ccc(-c2csc(N(C(=O)c3ccccc3Cl)C(C)C)n2)cc1,6.99% [at 25 µM]
17,OC1c2c(F)cccc2N=C2CCCN21 (stereo not drawn),0.86%
18,O=C(Nc1nc(-c2ccc(Cl)cc2)cs1)c1ccccc1F,3.06% [at 12.5 µM]
19,COc1ccc(NC(=O)CSc2nc3ccccc3c(=O)n2-c2ccc(F)cc2)cc1,18.6%
20,COc1ccc(-c2csc(NC(=O)c3ccc(Cl)cc3)n2)cc1,0.97% [at 25 µM]
21,O=c1c2cc(Br)ccc2nc2n1CC/C2=C/c1ccccc1,10.8%
22,O=C(Nc1nc(-c2ccc(Cl)cc2)cs1)c1ccc(Cl)cc1,2.44%
23,Cc1cccc2c(=O)n(-c3ccccc3)c(SCC(=O)Nc3ccc4c(c3)CCC4)nc12,5.23% [at 12.5 µM]
24,COc1cccc(NC(=O)CSc2nc3ccccc3c(=O)n2-c2ccc(F)cc2)c1,48.3%
25,Cc1cccc2nc3n(c(=O)c12)CCC3,1.49% [at 25 µM]
26,O=c1c2cc(I)ccc2nc2n1CCC2,5.94%
27,O=C(CSc1nc2ccccc2c(=O)n1-c1ccc(Cl)cc1)Nc1ccc2c(c1)CCC2,11.5% [at 25 µM]
28,O=c1c2cc([N+](=O)[O-])ccc2nc2n1CCC2,1.3%
